About 2,000 (36%) of roughly 5,500 compounds were called active. Roughly 18% stayed inconclusive and do not appear here. Cut-off read from the data, not from the text of the source: active = normalized growth mostly below about 0.91 (no sharp cut-off); inconclusive = no clear call, values can overlap the other calls; inactive = mostly above about 0.92. This is one part of the list.
Experiment: chemical genetic growth profiling, strain panel (AID 1159580);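 note: tested at 20 µM; growth read once vehicle control cultures reached saturation at 30 °C; 1 = growth at the plate median or of vehicle wells; lower values mean less growth of the strain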
Conditions: S. cerevisiae deletion strains, growth OD

Measured: normalized growth

OC[C@H]1O[C@@H](n2cnc3c(Nc4ccccc4)ncnc32)C(O)[C@H]1O (some centres not stated)
inactive: locus YAL040C, strain CLN3, stronger effect = lower value 0.966 | locus YCL061C, strain MRC1 (second series), stronger effect = lower value 0.999 | locus YDR363W, strain ESC2, stronger effect = lower value 0.908 | locus YER002W, strain NOP16, stronger effect = lower value 0.977 | locus YJR075W, strain HOC1, stronger effect = lower value 1.01 | locus YMR307W, strain GAS1, stronger effect = lower value 1.02 | locus YNL128W, strain TEP1, stronger effect = lower value 0.987 | locus YNL175C, strain NOP13, stronger effect = lower value 0.98 | locus YNL197C, strain WHI3, stronger effect = lower value 0.963 | locus YNL224C, strain SQS1, stronger effect = lower value 0.979 | locus YNL322C, strain KRE1, stronger effect = lower value 1.02 | locus YOR083W, strain WHI5 (second series), stronger effect = lower value 0.96
